Test results: the supplement of paper PMC4466140

What was measured:
Assay in all cases: SPOT peptide array binding signal intensity (averaged, normalized) (arbitrary units (background-subtracted, floor 0; scale differs between SH3 domains)); higher = stronger binding of the SH3 domain to the peptide
[1] = target: AgAbp1
Outline: (§1)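 Peptides were synthetic 15-mers on cellulose membranes, with every cysteine replaced by serine. They were incubated overnight at 4°C with GST-SH3 domains from four yeast species at 10 μg/ml in TBS-based blocking buffer. Binding signal, the replicate-averaged normalized and background-subtracted spot intensity, is in arbitrary units that differ between domains.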

[2] = target: AgBbc1
Outline: as §1

[3] = target: AgBem1-D1
Outline: as §1

[4] = target: AgBzz1-D1
Outline: as §1

[5] = target: AgBzz1-D2
Outline: as §1

[6] = target: AgCyk3
Outline: as §1

[7] = target: AgFus1
Outline: as §1

[8] = target: AgHof1
Outline: as §1

[9] = target: AgHse1
Outline: as §1

[10] = target: AgLsb1
Outline: as §1

[11] = target: AgLsb4
Outline: as §1

[12] = target: AgMyo5
Outline: as §1

[13] = target: AgNbp2
Outline: as §1

[14] = target: AgRvs167
Outline: as §1

[15] = target: AgSho1
Outline: as §1

[16] = target: AgSla1-D1-D2
Outline: as §1

[17] = target: AgSla1-D3
Outline: as §1

[18] = target: CaAbp1-D1
Outline: as §1

[19] = target: CaAbp1-D2
Outline: as §1

[20] = target: CaBbc1
Outline: as §1

[21] = target: CaBem1-D1
Outline: as §1

[22] = target: CaBzz1-D1
Outline: as §1

[23] = target: CaBzz1-D2
Outline: as §1

[24] = target: CaCyk3
Outline: as §1

[25] = target: CaFus1
Outline: as §1

[26] = target: CaHof1
Outline: as §1

[27] = target: CaHse1
Outline: as §1

[28] = target: CaLsb1
Outline: as §1

[29] = target: CaLsb4
Outline: as §1

[30] = target: CaMyo5
Outline: as §1

[31] = target: CaNbp2
Outline: as §1

[32] = target: CaRvs167
Outline: as §1

[33] = target: CaRvs167-3
Outline: as §1

[34] = target: CaSho1
Outline: as §1

[35] = target: CaSla1-D1-D2
Outline: as §1

[36] = target: CaSla1-D3
Outline: as §1

[37] = target: ScAbp1
Outline: as §1

[38] = target: ScBbc1
Outline: as §1

[39] = target: ScBem1-D1
Outline: as §1

[40] = target: ScBzz1-D1
Outline: as §1

[41] = target: ScBzz1-D2
Outline: as §1

[42] = target: ScCyk3
Outline: as §1

[43] = target: ScFus1
Outline: as §1

[44] = target: ScHof1
Outline: as §1

[45] = target: ScHse1
Outline: as §1

[46] = target: ScLsb1
Outline: as §1

[47] = target: ScLsb2
Outline: as §1

[48] = target: ScLsb3
Outline: as §1

[49] = target: ScLsb4
Outline: as §1

[50] = target: ScMyo3
Outline: as §1

[51] = target: ScMyo5
Outline: as §1

[52] = target: ScNbp2
Outline: as §1

[53] = target: ScPex13
Outline: as §1

[54] = target: ScRvs167
Outline: as §1

[55] = target: ScSho1
Outline: as §1

[56] = target: ScSla1-D1-D2
Outline: as §1

[57] = target: ScSla1-D3
Outline: as §1

[58] = target: SpAbp1-D1
Outline: as §1

[59] = target: SpBbc1
Outline: as §1

[60] = target: SpBzz1-D1
Outline: as §1

[61] = target: SpBzz1-D2
Outline: as §1

[62] = target: SpCyk3
Outline: as §1

[63] = target: SpHof1
Outline: as §1

[64] = target: SpHof1-2
Outline: as §1

[65] = target: SpHof1-3
Outline: as §1

[66] = target: SpHse1
Outline: as §1

[67] = target: SpLsb1
Outline: as §1

[68] = target: SpLsb4
Outline: as §1

[69] = target: SpMyo1
Outline: as §1

[70] = target: SpNbp2
Outline: as §1

[71] = target: SpPex13
Outline: as §1

[72] = target: SpRvs167
Outline: as §1

[73] = target: SpSla1-D1-D2
Outline: as §1

[74] = target: SpSla1-D3
Outline: as §1

Binder: NPLPKEPRLPKRKVA
- SPOT peptide array binding signal intensity [1]: 16
- SPOT peptide array binding signal intensity [2]: 254
- SPOT peptide array binding signal intensity [3]: 66.5
- SPOT peptide array binding signal intensity [4]: 48
- SPOT peptide array binding signal intensity [5]: 78.5
- SPOT peptide array binding signal intensity [6]: 1
- SPOT peptide array binding signal intensity [7]: 20
- SPOT peptide array binding signal intensity [8]: 28
- SPOT peptide array binding signal intensity [9]: 134
- SPOT peptide array binding signal intensity [10]: 3.25
- SPOT peptide array binding signal intensity [11]: 2040
- SPOT peptide array binding signal intensity [12]: ≤ 0
- SPOT peptide array binding signal intensity [13]: 25
- SPOT peptide array binding signal intensity [14]: 23
- SPOT peptide array binding signal intensity [15]: 37
- SPOT peptide array binding signal intensity [16]: 28
- SPOT peptide array binding signal intensity [17]: 9
- SPOT peptide array binding signal intensity [18]: 655
- SPOT peptide array binding signal intensity [19]: 376
- SPOT peptide array binding signal intensity [20]: 1010
- SPOT peptide array binding signal intensity [21]: 30
- SPOT peptide array binding signal intensity [22]: 122
- SPOT peptide array binding signal intensity [23]: 95.5
- SPOT peptide array binding signal intensity [24]: 6.5
- SPOT peptide array binding signal intensity [25]: 190
- SPOT peptide array binding signal intensity [26]: 2
- SPOT peptide array binding signal intensity [27]: 10.8
- SPOT peptide array binding signal intensity [28]: 4
- SPOT peptide array binding signal intensity [29]: 3890
- SPOT peptide array binding signal intensity [30]: 4
- SPOT peptide array binding signal intensity [31]: 112
- SPOT peptide array binding signal intensity [32]: 303
- SPOT peptide array binding signal intensity [33]: 4.5
- SPOT peptide array binding signal intensity [34]: 60
- SPOT peptide array binding signal intensity [35]: 1220
- SPOT peptide array binding signal intensity [36]: 6
- SPOT peptide array binding signal intensity [37]: 147
- SPOT peptide array binding signal intensity [38]: 168
- SPOT peptide array binding signal intensity [39]: 12.5
- SPOT peptide array binding signal intensity [40]: 81
- SPOT peptide array binding signal intensity [41]: 56.5
- SPOT peptide array binding signal intensity [42]: 3
- SPOT peptide array binding signal intensity [43]: 42
- SPOT peptide array binding signal intensity [44]: 1.25
- SPOT peptide array binding signal intensity [45]: 337
- SPOT peptide array binding signal intensity [46]: 29.5
- SPOT peptide array binding signal intensity [47]: ≤ 0
- SPOT peptide array binding signal intensity [48]: 3820
- SPOT peptide array binding signal intensity [49]: 1350
- SPOT peptide array binding signal intensity [50]: ≤ 0
- SPOT peptide array binding signal intensity [51]: ≤ 0
- SPOT peptide array binding signal intensity [52]: 41
- SPOT peptide array binding signal intensity [53]: 58.2
- SPOT peptide array binding signal intensity [54]: 1460
- SPOT peptide array binding signal intensity [55]: 286
- SPOT peptide array binding signal intensity [56]: 546
- SPOT peptide array binding signal intensity [57]: 4.5
- SPOT peptide array binding signal intensity [58]: 86
- SPOT peptide array binding signal intensity [59]: 4.25
- SPOT peptide array binding signal intensity [60]: 356
- SPOT peptide array binding signal intensity [61]: 2.5
- SPOT peptide array binding signal intensity [62]: ≤ 0
- SPOT peptide array binding signal intensity [63]: 120
- SPOT peptide array binding signal intensity [64]: 262
- SPOT peptide array binding signal intensity [65]: 464
- SPOT peptide array binding signal intensity [66]: 198
- SPOT peptide array binding signal intensity [67]: 16
- SPOT peptide array binding signal intensity [68]: 7280
- SPOT peptide array binding signal intensity [69]: ≤ 0
- SPOT peptide array binding signal intensity [70]: 27
- SPOT peptide array binding signal intensity [71]: 15
- SPOT peptide array binding signal intensity [72]: 1700
- SPOT peptide array binding signal intensity [73]: ≤ 0
- SPOT peptide array binding signal intensity [74]: 15
